# ± gives the standard deviation. Whole data set: some 6,600 sequences, median “pre-steady-state target cleavage rate” near 0.07, cut for the highest 2% near 0.72. For the sample, the highest values were picked, then their nearest neighbours and some sequences at random.
# Test system: MIWI (PIWIL1) piRISC loaded with Kctd7 piRNA (30 nt)
# Assay: pre-steady-state target cleavage rate (min^-1); MIWI and MILI are mouse PIWI proteins and EfPiwi is from a freshwater sponge; tags in brackets are library labels; higher = faster piRNA-guided slicing of the target
# Details: guide: Kctd7 piRNA 5'p-UGUUAAUCUCUCAGAGAAGGUGACAGUGAU; auxiliary factor: 500 nM mouse GTSF1
# Protocol: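 Cleave-'n-Seq: a library of target RNAs (target site embedded in constant flanks, ACAGCATTCCGCGTTAGTGATATCCG... 5' flank; DNA-blocked outside the site) at 0.1 nM was incubated with 1 nM active mouse MILI or MIWI piRISC (synthetic 5'-monophosphorylated piRNA guide) with or without 500 nM mouse GTSF1 at 33 °C for 1 min to 16 h. Uncleaved targets were sequenced and normalised to non-target controls, and the pooled three trials were fitted to a burst-and-steady-state model to give the pre-steady-state cleavage rate (min^-1; k3 is constrained to at most 1e-4). Sequence is the target site only; target names encode pairing extent (gX:gY) and contiguous / 1-mismatch / 2-mismatch / bulge geometry. Fits with R² ≤ 0 are excluded.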
row,Sequence,pre-steady-state target cleavage rate
1,UUCACUGUCACCUUCUCUGAGGGAUUAACA,0.51 ± 0.024
2,AUCACCUGUCACCUUCUCUGAGAGAUUAACA,0.742 ± 0.05
3,UAGUCUGUCACAUUCUCUGAGAGAUUAACA,0.607 ± 0.03
4,AUCUCUGUCACCUUCUCAGAGAGAUUAACA,0.245 ± 0.024
5,UACACUGUUACCUUCUCUGAGAGAUUAACA,0.441 ± 0.024
6,UAGUGUGUCACCUUCUCUGACUCAUUUUGA,0.0047 ± 0.0045
7,UUCACGUCACCUUCUCUGAGAGAUUAACA,0.702 ± 0.03
8,UAGUGACACACCUUCUCUGAUAGAUUAACA,0.714 ± 0.054
9,AUCACUGUCAGGUUCUCUGAGAGAUUAACA,0.653 ± 0.043
10,UUCACUGAUCACCUUCUCUGAGAGAUUAACA,0.653 ± 0.052
11,AUGACUGUCACCUUCUCUGAGAGAUUAAGA,0.205 ± 0.028
12,AUCCACUGUCACCUUCUCUGAGAGAUUAACA,0.712 ± 0.046
13,UAGUGACACACCAUUCUCUGAGAGAUUAACA,0.245 ± 0.022
14,AUCACAGUCACCAUCUCUGAGAGAUUAACA,0.771 ± 0.036
15,UAGACAGUGACCUUCUCUGAGAGAUUAACA,0.554 ± 0.033
16,UAGUGUGUCACCUUCUCUGAGAGAUUAUCA,0.219 ± 0.026
17,UUCACUGGUCACCUUCUCUGAGAGAUUAACA,0.652 ± 0.034
18,UAGACUGUCACCUCUCUGAGAGAUUAACA,0.321 ± 0.036
19,UUCACUGUCAACCUUCUCUGAGAGAUUAACA,0.271 ± 0.019
20,UAGUCUCGUCACCUUCUCUGAGAGAUUAACA,0.571 ± 0.025
21,UAGUGAGUCACCUUCACUGAGAGAUUUACA,0.203 ± 0.036
22,UAGUGUGUCUCCUUCUCUGACAGAUUAACA,0.386 ± 0.03
23,AACACUGUCACCUUCUCUGAGAGAUAUUGA,0.0742 ± 0.021
24,UAGUCUGUCACCUUCUCUGACAGAUUUACA,0.0113 ± 0.0036
25,UAGUCUCUCACGUUCUCUGAGAGAUUAACA,0.0195 ± 0.0042

row,Sequence,pre-steady-state target cleavage rate
1,UAGAGUGUCACCAUCUCUGAGAGAUUAACA,0.741 ± 0.045
2,UAGUGAGUCACCUUCACUGAGAGAUUUUGA,0.0525 ± 0.017
3,UACAGUGUCACCUACUCUGAGAGAUUAACA,0.585 ± 0.038
4,UUCACAGUCACCUUCUCUGAGAGAUUAAGA,0.137 ± 0.027
5,UAGACUGUCAACCUUCUCUGAGAGAUUAACA,0.282 ± 0.023
6,UAGUGUGUCACCUACUCUGAGAGAUUAACA,0.598 ± 0.054
7,UUGACUGUCACCUUCUCUGAGAGAUUAACA,0.777 ± 0.042
8,AAGACUGUCACCUUCUCUGAGAGAUUAACA,0.786 ± 0.036
9,UAGACUGUCACCUUUCUCUGAGAGAUUAACA,0.538 ± 0.039
10,UUCAACUGUCACCUUCUCUGAGAGAUUAACA,0.733 ± 0.039
11,UAGUGAGUCACGUUCUCAGAGAGAUUAACA,0.171 ± 0.017
12,AUCACUGUACACCUUCUCUGAGAGAUUAACA,0.8 ± 0.055
13,AACACUGUCACCUUCUCUGAGAGAUUAACA,0.746 ± 0.03
14,AUCACUGUCACCAUCUCUGAGAGAUUAACA,0.795 ± 0.048
15,AUCACUGUCACCUUCUCUGAGAGUAAAACA,0.125 ± 0.024
16,UCCACUGUCACCUUCUCUGAGAGAUUAACA,0.68 ± 0.028
17,AUCACUGUCACUUCUCUGAGAGAUUAACA,0.628 ± 0.044
18,AUCACUGUCACCUUCUCUGAGAGAGUUAACA,0.651 ± 0.088
19,UUCACUGUCACCAUCUCUGUGAGAUUAACA,0.215 ± 0.015
20,UUCUCUGUCAGCUUCUCUGAGAGAUUAACA,0.586 ± 0.028
21,UAGACUGUCACCUUCUCUGAGAGAUAAUCA,0.0918 ± 0.018
22,UAGACUGUCAUCUUCUCUGAGAGAUUAACA,0.848 ± 0.051
23,UAGUCUGUCACCUUCUCACAGAGAUUAACA,0.0188 ± 0.0059
24,UAGUGACUCUGCUUCUCUGAGAGAUUAACA,0.00843 ± 0.0019
25,UACACUGUCACCUUCUCUGUCAGAUUAACA,0.0245 ± 0.008

row,Sequence,pre-steady-state target cleavage rate
1,AUCAAUGUCACCUUCUCUGAGAGAUUAACA,0.672 ± 0.03
2,UAGACUGUCACCAUCUCUGAGAGAUUAAGA,0.112 ± 0.018
3,AUCACUGGCACCUUCUCUGAGAGAUUAACA,0.724 ± 0.17
4,UAGACUGUCACAUUCUCUGAGAGAUUAACA,0.77 ± 0.051
5,UUCACUCGUCACCUUCUCUGAGAGAUUAACA,0.78 ± 0.042
6,UACACGGUCACCUUCUCUGAGAGAUUAACA,0.593 ± 0.027
7,AUCACUGUCAACUUCUCUGAGAGAUUAACA,0.793 ± 0.045
8,UUCACUGUCACCAUUCUCUGAGAGAUUAACA,0.725 ± 0.029
9,AUCACUGUCACCUCCUCUGAGAGAUUAACA,0.802 ± 0.033
10,UAGUGAGUCACCUUCUCUGAGAGUAUAUGA,0.0298 ± 0.012
11,UAGUGACAGUCCUUCUCUGAGAGUAUUAACA,0.0116 ± 0.0023
12,UACACUGGCACCUUCUCUGAGAGAUUAACA,0.453 ± 0.12
13,UUCACUGUCACCUUCUCUGAGCGAUUAACA,0.13 ± 0.0091
14,UACACUGUCACCUUCUCUCUGAGAUUAACA,0.0197 ± 0.0062
15,UACACUGUCACCUUGCUCUGAGAGAUUAACA,1.01 ± 0.17
16,AUCUCUGUCACCUUCUCUGAGAGUUUAACA,0.711 ± 0.12
17,UUCACUGUCAUCUUCUCUGAGAGAUUAACA,0.596 ± 0.027
18,UACACGUCACCUUCUCUGAGAGAUUAACA,0.737 ± 0.043
19,AUCACUGUCACGUUCUCUCAGAGAUUAACA,0.0868 ± 0.0082
20,CUCACUGUCACCUUCUCUGAGAGAUUAACA,0.714 ± 0.031
21,UAGACUGUCACCUUCUCUGAGAGAUUAAUA,0.414 ± 0.035
22,UAGUCUCUCACCAUCUCUGAGAGAUUAACA,0.0365 ± 0.0075
23,UAGACUCGUCACCUUCUCUGAGAGAUUAACA,0.687 ± 0.041
24,AACACUCUCACCUUCUCUGAGAGAUUAACA,0.564 ± 0.035
25,UAGUGACAGACCUUCUCUGUGACAUUAACA,0.00672 ± 0.0033

# Reference: the supplement of paper PMC10338343
